# BAZ2B inh: qHTS Assay for Inhibitors of BAZ2B; 360,000 tested, 4.4% active; AlphaScreen BAZ2B-H3K14Ac peptide displacement; Potency, µM (top dose mostly 114 µM), for the others: top-dose activity change, negative = inhibition, actives largely listed as inhibitors; Bromodomain adjacent to zinc finger domain protein 2B (Homo sapiens), Q9UIF8; further: potency means the concentration at half of the fitted maximal effect; on the % scale 0 is the no-effect control and ±100 the full control effect; nearly all actives have a fitted effect of over 60% in size
#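 AlphaScreen luminescence quantifies BAZ2B engagement of H3K14Ac peptide; the protein and biotinylated peptide are both at 50 nM final, buffer PBS pH 7.4 with 0.01% Tween-20, all steps at room temperature.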
# Six1-Eya2 blk: qHTS Assay for Inhibitors of the Six1/Eya2 Interaction; Homeobox protein SIX1 (Homo sapiens) + Protein phosphatase EYA2 (Homo sapiens), …; AlphaScreen GST-Six1/His-Eya2 binding, biochemical; active compounds read low; activity change, % (test concentration not listed); 360,000 tested, 0.56% active; in the data active means activity change below about -65%; inconclusive means mostly about -30% to -63%; further: on the % scale 0 is the no-effect control and ±100 the full control effect
#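 AlphaScreen luminescence read after one hour at 37 °C in darkness. Pin-transferred compounds met GST-Six1 and His-Eya2 protein (5X stock 250 nM/500 nM) plus glutathione donor and Ni-chelate acceptor beads (5X, 50 ug/mL).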
# G9a block: qHTS Assay for Inhibitors of Histone Lysine Methyltransferase G9a; Potency, µM (titrated, usually from 102 µM), inactives show at the highest dose activity, negative = inhibition, most hits filed as inhibitors; 350,000 tested, 8.8% active; G9a H3K9 monomethylation, AlphaScreen, 2 h; AID 504332, 2011; Histone-lysine N-methyltransferase EHMT2 (Homo sapiens), Q96KQ7; further: potency means the concentration at half of the fitted maximal effect; on the % scale 0 is the no-effect control and ±100 the full control effect; nearly all actives have a fitted effect of over 75% in size
#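 Compounds were preincubated with 20 nM G9a for 15 min, after which biotinylated H3K9 peptide (500 nM) and SAM (20 uM) started a 2 h room-temperature reaction. Monomethylated product was quantified by antibody-based AlphaScreen chemiluminescence.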
# JMJD2A Tudor: qHTS Assay for Inhibitors of JMJD2A-Tudor Domain. Lysine-specific demethylase 4A (Homo sapiens), O75164. AlphaScreen JMJD2A-Tudor / H3K4me3 peptide binding. Potency, µM (top dose mostly 114 µM), for inactives: at the highest dose activity change, negative = inhibition, usual class: inhibitors. 390,000 tested, 4.4% active. AID 504339, 2011; further: potency means the concentration at half of the fitted maximal effect; on the % scale 0 is the no-effect control and ±100 the full control effect; nearly all actives have a fitted effect of over 50% in size
# Target sequence (O75164 whole entry, looked up, the tested form may be a part): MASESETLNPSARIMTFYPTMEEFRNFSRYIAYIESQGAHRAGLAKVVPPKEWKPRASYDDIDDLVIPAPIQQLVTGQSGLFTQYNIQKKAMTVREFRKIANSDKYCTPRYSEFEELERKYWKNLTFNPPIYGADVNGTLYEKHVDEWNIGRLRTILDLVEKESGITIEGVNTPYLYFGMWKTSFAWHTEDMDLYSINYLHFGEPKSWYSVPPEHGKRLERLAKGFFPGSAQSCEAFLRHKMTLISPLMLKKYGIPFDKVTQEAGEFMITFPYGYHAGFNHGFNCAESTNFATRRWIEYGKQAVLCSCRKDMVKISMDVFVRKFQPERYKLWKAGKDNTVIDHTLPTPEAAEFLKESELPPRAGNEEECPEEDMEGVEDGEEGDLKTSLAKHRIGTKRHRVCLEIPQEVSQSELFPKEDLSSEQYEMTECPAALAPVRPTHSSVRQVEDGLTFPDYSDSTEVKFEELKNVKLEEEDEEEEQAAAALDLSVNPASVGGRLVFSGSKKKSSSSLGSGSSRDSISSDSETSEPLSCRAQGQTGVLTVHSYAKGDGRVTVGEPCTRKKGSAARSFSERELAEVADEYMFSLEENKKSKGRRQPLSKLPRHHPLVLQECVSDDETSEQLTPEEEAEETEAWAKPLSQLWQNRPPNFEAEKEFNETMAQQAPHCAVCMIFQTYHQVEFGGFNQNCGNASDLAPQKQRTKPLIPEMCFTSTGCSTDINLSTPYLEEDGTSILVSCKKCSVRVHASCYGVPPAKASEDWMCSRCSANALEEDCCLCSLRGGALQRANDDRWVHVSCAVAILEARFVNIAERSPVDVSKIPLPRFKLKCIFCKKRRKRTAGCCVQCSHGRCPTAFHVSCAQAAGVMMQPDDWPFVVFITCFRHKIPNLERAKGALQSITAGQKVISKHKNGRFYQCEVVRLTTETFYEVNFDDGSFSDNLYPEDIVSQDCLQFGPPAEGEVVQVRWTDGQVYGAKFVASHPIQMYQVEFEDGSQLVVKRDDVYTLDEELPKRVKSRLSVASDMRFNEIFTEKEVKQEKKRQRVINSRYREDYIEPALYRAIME
# CtBP-E1A blk: qHTS Assay for Inhibitors of the CtBP/E1A Interaction | AlphaScreen GST-E1A/His-CtBP binding, 1536-well; active compounds read low | activity change, % (test concentration not listed) | 340,000 tested, 0.49% active; in the data active means activity change below about -65%; inconclusive means mostly about -30% to -63%; further: on the % scale 0 is the no-effect control and ±100 the full control effect
#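 AlphaScreen with 125 nM GST-E1A and 125 nM His-CtBP (5X stocks) in Tris pH 8.0, 300 mM NaCl, BSA, Tween 20, TCEP. Compounds preincubated 2 h at 37 deg C, then glutathione donor/nickel acceptor beads added for 1 h at 37 deg C in dark.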
# HP1b chromo inh: HTS for Inhibitors of HP1-beta Chromodomain Interactions with Methylated Histone Tails; Potency, µM (highest dose often 114 µM), for inactives: at the top dose activity change, negative = inhibition, hits mostly inhibitors; 390,000 tested, 0.56% active; AlphaScreen HP1-beta / biotin-H3K9me3 peptide binding; Chromobox protein homolog 1 (Homo sapiens), P83916; further: potency means the concentration at half of the fitted maximal effect; nearly all actives have a fitted effect of over 70% in size
#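 AlphaScreen: HP1-beta (50 nM) preformed 30 min with biotin-H3(1-18)K9me3 peptide (50 nM) in PBS pH 7.4, 0.01% Tween-20. Compound added for 30 min at RT, then streptavidin donor/nickel chelate acceptor beads (10 ug/mL) for 30 min.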
# * = called active by the depositor; ? = inconclusive; . = no result given; [ ] = another dose, or the depositor's remark. This is a sample that favours compounds with a hit; in the whole collection about 10% have one here. Unless noted, the call rests on the fitted dose curve; in most records, active means well fitted inhibition curve with a large enough effect; inconclusive means small, poorly fitted or top-dose-only effect; inactive means no such curve, though single readings can be large or run the other way.
SMILES,BAZ2B inh,Six1-Eya2 blk,G9a block,JMJD2A Tudor,CtBP-E1A blk,HP1b chromo inh
O=C1C(=Cc2ccco2)CCC1=Cc1ccco1,.,-83*,.,3.2µM*,-1,3.5µM*
O=C(/C=C/c1cccs1)NC(=S)Nc1ccccc1,32µM*,-1,.,?,-2,2%
CCc1ccc2[nH]c(=O)c(CN(CC3CCCO3)C(=S)NCc3ccco3)cc2c1 (stereo unspecified),?,-2,.,?,-11,-7%
Cc1ccccc1CNC(=O)c1csc([C@@H]2C[C@H](O)[C@@H](CO)O2)n1,.,0,.,.,4,.
Cc1sc(NC(=S)NC(=O)CCc2ccccc2)c(C(N)=O)c1C,-8%,0,?,-13%,-1,-5%
O=[N+]([O-])c1ccc2c(c1)-c1ccccc1C2=NO,.,?,.,?,-2,?
CCC(C)(C)c1ccc(Oc2cccc(C(=O)O)c2)cc1,1%,-8,7%,-15%,7,22%
CCN(CC)C(=O)CN1CCN(c2ncccn2)CC1,25µM*,4,5.6µM*,4.5µM*,6,?
COc1ccc(C/C(C)=N/NC(=S)Nc2ccccc2F)cc1,-6%,-2,?,?,0,?
Cn1c(-c2csc(-c3ccccc3)n2)n[nH]c1=S,-18%,1,-136%[59 µM],28µM*,-9,-5%
Cc1cccc(C(=O)Nc2cccc(C(=O)N/N=C/c3ccccn3)c2)c1,4%,?,?,-24%,.,23%
COc1ccc(Cc2nnc(NC(=O)C3CC(=O)N(CCc4ccc(F)cc4)C3)s2)cc1OC (stereo unspecified),-13%,4,17%[59 µM],?,7,8%
O=C(O)CCc1ccc(-c2ccc(Cl)cc2)o1,-36%,-1,4µM*,?,5,-23%
O=C(CSC1=NC(=O)C(Cc2ccccc2)C(=O)N1)Nc1ncccn1 (stereo unspecified),-6%,.,79µM*,.,.,.
Cn1c(=S)[nH]c2scc(-c3cccs3)c2c1=O,-17%,-15,10µM*,?,-13,-13%
CCOC(=O)C(=O)Nc1nnc(C2CCCCC2)s1,-14%,3,8.9µM*,-8%,0,-10%
CCN(C(=O)c1ccco1)c1nc(-c2ccc(OC)cc2)cs1,79µM*,0,15%,12%,.,5%
CCCn1ncc(CN2CCC(C(=O)Nc3cccc(-c4cccc(F)c4)c3)CC2)c1C,-11%,-3,.,-19%,-4,28%
COc1ccc(-c2nc3c(n2O)CCc2c-3no[n+]2[O-])cc1,-32%,-1,50µM*,-11%[11.4 µM],0,-4%
CC(C)(C)OC(=O)N1CCC(c2c(C(=O)Nc3ccc4c(c3)OCCO4)cnn2-c2ccc(F)cc2F)CC1,-1%[57.1 µM],.,?,-24%,.,-2%
COc1ccc(CCNS(=O)(=O)c2ccc(Br)cc2)cc1OC,5%,4,-13%[0.501 µM],-21%,-3,8%
CCC(NC(=O)c1ccncc1)c1ccccc1 (stereo unspecified),-13%,0,21%,0%,-1,17%
N#Cc1nc(-c2ccc(OCc3ccccc3Cl)cc2)oc1NCCCn1ccnc1,65%,.,?,.,.,.
CCc1cccc(NC(=O)COC(=O)c2cn(CC)c3nc(C)ccc3c2=O)c1,3%,.,-3%[59 µM],-17%,.,57%
COc1ccc2c(c1)CC/C(=C\Nc1ccc3c(c1)OCO3)C2=O,?,-10,2.5µM*,?,2,?
SMILES,BAZ2B inh,Six1-Eya2 blk,G9a block,JMJD2A Tudor,CtBP-E1A blk,HP1b chromo inh
COc1ccccc1NC(=O)CSc1nc(N)c(C#N)cc1C#N,?,-10,50µM*,-8%,-10,18%
COc1cc2c(c(OC)c1CC=C(C)C)C[C@H](c1ccc(O)cc1O)CO2,.,-9,.,56µM*,-5,-31%
COc1ccccc1-c1cc(Nc2ccn[nH]2)ncn1,.,.,2%[0.501 µM],.,.,.
CCOC(=O)C1(C)CCN1C(=O)c1ccccc1OC(F)(F)F (stereo unspecified),.,7,.,.,3,.
COc1ccc(CCN2CCCC(CN(C)Cc3cc(Cl)c(O)c(OC)c3)C2)cc1 (stereo unspecified),-30%,-7,71µM*,-18%,.,47%
Cc1ccc(C(c2nnnn2CC2CCCO2)N2CCN(Cc3ccccc3)CC2)cc1 (stereo unspecified),-14%,2,6%,-21%,-5,13%
Cc1cccc(S(=O)(=O)NC(=O)C2(C)CCN2C(=O)Cc2ccc(C(C)(C)C)cc2)c1 (stereo unspecified),.,3,.,.,4,.
O=C(CN1CCN(Cc2ccccc2)CC1)c1ccc(Br)cc1,?,0,-44%[0.501 µM],?,0,44%
O=C(c1cccs1)c1coc2ccc(O)c(CN(CCO)CCO)c12,-2%,5,40µM*,-13%,4,11%
O=[N+]([O-])c1ccc2c(c1)nc1n2CCSC1,-1%,8,?,-11%,1,2%
